{"source": "PubChem BioAssay (NCATS)", "note": "A number with no mark means an inactive call. Records with an inconclusive call do not appear. Active and inactive are the calls of the source. Unless noted, calls follow the shape of the dose curve; as a rule, active = well fitted curve in either direction with a large enough effect (not every such curve was filed as active); inconclusive = small, poorly fitted or top-dose-only effect, or another doubt; inactive = flat fitted curve, though single readings scatter. Bridge positions count the residues as written; N and C are the ends. Square brackets hold non-standard residues; d marks the D form. Peptide text beside a SMILES is read from it. * marks the point of attachment. Ileψ(thiazoline)Cys = CC[C@H](C)[C@H](N)C1=N[C@H](C(=O)*)CS1; d(aIle) = CC[C@H](C)[C@@H](N)C(=O)O; dOrn = NCCC[C@@H](N)C(=O)O"}
{"test_system": "not listed separately", "assay": "Stat Signaling Pathway (AID 446);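 also: ME-180 cervical cancer cells given 40 pM IL-6 alongside compound; SIE-controlled beta-lactamase reporter measured as 460/530 nm FRET emission ratio; % is scaled to controls: 0 for no effect and ±100 for the full control effect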", "details": "ME-180 SIE beta-lactamase reporter, IL-6 stimulated, 5 h; series mostly up to 17.2 µM; activity, negative = inhibition: at the top concentration", "procedure,_shortened": "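Overnight-plated ME-180 cells bearing a STAT Inducible Element beta-lactamase reporter; 5 h co-exposure to compound and 40 pM IL-6; values normalized to 300 pM IL-6 and 125 nM JAK inhibitor controls.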"}
{"smiles": "C#C[C@@]1(OC(C)=O)CC[C@@H]2[C@@H]3CCC4=C[C@@H](OC(C)=O)CC[C@H]4[C@H]3CC[C@]21C", "activity, negative = inhibition": "-21.8%"}
{"smiles": "CC#C[C@@]1(O)CC[C@H]2[C@@H]3CCC4=CC(=O)CCC4=C3[C@H](c3ccc(N(C)C)cc3)C[C@]21C", "activity, negative = inhibition": "10.2%"}
{"smiles": "Cc1ccsc1/C=C\\C1=NCCCN1C", "activity, negative = inhibition": "-4.03%"}
{"smiles": "Cc1cccc(CN2CCN([C@@H](c3ccccc3)c3ccc(Cl)cc3)CC2)c1", "activity, negative = inhibition": "3.71%"}
{"smiles": "C[C@@H]1[C@H]2CC[C@@H]3[C@@H]4CC=C5C[C@@H](N(C)C)CC[C@]5(C)[C@@H]4CC[C@@]32CN1C", "activity, negative = inhibition": "10.8%"}
{"smiles": "COc1ccc(CNc2ncncc2-c2ccccc2CN(C)C)c(OC)c1", "activity, negative = inhibition": "6.8% [at 7.69 µM]"}
{"smiles": "Nc1nc(=S)c2ncn([C@H]3O[C@@H](CO)[C@@H](O)[C@@H]3O)c2[nH]1", "activity, negative = inhibition": "-4.15%"}
{"smiles": "C#C[C@]1(O)CC[C@@H]2[C@H]3CCC4=CCCC[C@@H]4[C@@H]3CC[C@@]21C", "activity, negative = inhibition": "4.84%"}
{"smiles": "O=C(c1cc(C(F)(F)F)cc(C(F)(F)F)c1)N1CCC[C@@]2(CCN(c3ccccn3)C2)C1", "activity, negative = inhibition": "-0.943% [at 7.69 µM]"}
{"smiles": "CC[C@H](C)[C@H](N)C1=N[C@H](C(=O)N[C@@H](CC(C)C)C(=O)N[C@@H](CCC(=O)O)C(=O)N[C@@H](C(=O)N[C@H]2CCCCNC(=O)[C@@H](CC(N)=O)NC(=O)[C@@H](CC(=O)O)NC(=O)[C@@H](Cc3cnc[nH]3)NC(=O)[C@@H](Cc3ccccc3)NC(=O)[C@@H]([C@@H](C)CC)NC(=O)[C@@H](CCCN)NC2=O)[C@@H](C)CC)CS1", "note": "({Ileψ(thiazoline)Cys}-LE[d(aIle)]K[dOrn][d(aIle)][dF][dH][dD][dN]; lactam 4-C)", "activity, negative = inhibition": "0.609%"}
{"smiles": "CC1(C)S[C@@H]2[C@H](NC(=O)[C@@H](N)c3ccc(O)cc3)C(=O)N2[C@H]1C(=O)O", "activity, negative = inhibition": "0.876%"}
{"smiles": "C[C@H](CCC(=O)O)[C@H]1CC[C@@H]2[C@H]3[C@@H](CC[C@@]21C)[C@]1(C)CC[C@H](O)C[C@@H]1C[C@@H]3O", "activity, negative = inhibition": "-3.94%"}
{"smiles": "O=C(O)[C@@H](O)[C@@H](O)[C@@H](O[C@H]1O[C@@H](CO)[C@@H](O)[C@@H](O)[C@@H]1O)[C@@H](O)CO", "activity, negative = inhibition": "3.63%"}
{"smiles": "O=C(N[C@@H](CO)[C@@H](O)c1ccc([N+](=O)[O-])cc1)C(Cl)Cl", "activity, negative = inhibition": "2.14%"}
{"smiles": "CN1CCC2(CC1)CCN(C(=O)c1ccncc1)CC2", "activity, negative = inhibition": "0.691% [at 7.69 µM]"}
{"smiles": "CN(C)CCO[C@@H](c1ccc(Cl)cc1)c1ccccn1", "activity, negative = inhibition": "-23.5%"}
{"smiles": "O=C(O)COCCN1CCN([C@@H](c2ccccc2)c2ccc(Cl)cc2)CC1", "activity, negative = inhibition": "-7.46%"}
{"smiles": "CC(=O)O[C@H]1C[C@H]2CC[C@@H]3[C@@H](CC[C@]4(C)[C@H](OC(C)=O)[C@H]([N+]5(C)CCCCC5)C[C@@H]34)[C@]2(C)C[C@H]1[N+]1(C)CCCCC1", "activity, negative = inhibition": "-1.99%"}
{"smiles": "CCN(CC)CCOC(=O)[C@@H](Cc1cccc2ccccc12)C[C@@H]1CCCO1", "activity, negative = inhibition": "-18.8%"}
{"smiles": "Clc1ccc([C@H](Cn2ccnc2)OCc2c(Cl)cccc2Cl)c(Cl)c1", "activity, negative = inhibition": "-17%"}
{"smiles": "C[C@@H](CNC1CCCCC1)OC(=O)c1ccccc1", "activity, negative = inhibition": "0.00484%"}
{"smiles": "CC[C@H](CO)NCCN[C@@H](CC)CO", "activity, negative = inhibition": "5.84%"}
{"smiles": "CC[N+]1(C)[C@@H]2CC[C@H]1CC(OC(=O)[C@H]1CC[C@@](C(=O)OC3C[C@H]4CC[C@@H](C3)[N+]4(C)CC)(c3ccccc3)c3ccccc31)C2", "note": "(some centres not stated)", "activity, negative = inhibition": "-6.27%"}
{"smiles": "C[C@@]12C=CC(=O)C=C1CC[C@H]1[C@H]3CC[C@](O)(C(=O)CO)[C@]3(C)CC(=O)[C@@H]12", "activity, negative = inhibition": "6.15%"}
{"smiles": "CO[C@@H]1C=CO[C@]2(C)Oc3c(C)c(O)c4c(O)c(c(C=NN5CCN(C)CC5)c(O)c4c3C2=O)NC(=O)C(C)=CC=C[C@H](C)[C@H](O)[C@H](C)[C@H](O)[C@H](C)[C@H](OC(C)=O)[C@H]1C", "activity, negative = inhibition": "0.287%"}
{"molecular_target": "Glucocorticoid receptor (Homo sapiens) (UniProt P04150)", "sequence (P04150 whole entry, looked up)": "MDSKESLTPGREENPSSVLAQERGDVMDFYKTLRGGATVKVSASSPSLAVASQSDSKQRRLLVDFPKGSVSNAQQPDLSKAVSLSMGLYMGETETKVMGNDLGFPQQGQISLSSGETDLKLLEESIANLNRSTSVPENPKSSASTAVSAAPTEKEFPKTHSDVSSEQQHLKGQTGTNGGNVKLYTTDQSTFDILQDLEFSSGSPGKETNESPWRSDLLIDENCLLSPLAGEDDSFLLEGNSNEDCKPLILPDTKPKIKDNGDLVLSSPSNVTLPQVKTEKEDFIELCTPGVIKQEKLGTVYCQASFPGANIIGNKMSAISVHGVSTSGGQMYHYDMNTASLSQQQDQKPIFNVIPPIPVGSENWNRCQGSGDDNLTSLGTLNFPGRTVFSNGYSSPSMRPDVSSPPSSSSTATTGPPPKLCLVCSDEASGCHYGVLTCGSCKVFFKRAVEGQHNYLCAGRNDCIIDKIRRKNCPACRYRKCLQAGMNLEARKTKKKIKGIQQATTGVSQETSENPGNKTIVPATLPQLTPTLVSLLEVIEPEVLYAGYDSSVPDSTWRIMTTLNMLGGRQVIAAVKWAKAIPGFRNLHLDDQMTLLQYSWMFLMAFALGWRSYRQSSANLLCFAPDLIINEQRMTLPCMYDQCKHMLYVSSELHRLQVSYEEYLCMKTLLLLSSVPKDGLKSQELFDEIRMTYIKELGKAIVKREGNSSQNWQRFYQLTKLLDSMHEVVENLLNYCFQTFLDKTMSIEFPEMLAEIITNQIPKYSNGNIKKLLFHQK", "assay": "GR-GFP Redistribution (AID 450;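 active = compounds whose dose series gives a full or clear partial fitted curve of increased nuclear translocation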; also: potency is read from the fitted curve at half-maximal effect)", "details": "U2OS GR-GFP nuclear translocation, laser cytometry, 2 h"}
{"smiles": "C=CCO[C@@H](Cn1ccnc1)c1ccc(Cl)cc1Cl", "Potency": "> 20.6 µM"}
{"smiles": "CN(C/C=C\\c1ccccc1)Cc1cccc2ccccc12", "Potency": "> 20.6 µM"}
{"smiles": "CCN(CCCCOC(=O)c1ccc(OC)c(OC)c1)[C@@H](C)Cc1ccc(OC)cc1", "Potency": "> 20.6 µM"}
{"smiles": "C[C@H](NCCC(c1ccccc1)c1ccccc1)c1ccccc1", "Potency": "> 20.6 µM"}
{"smiles": "CCC(=O)OCC(=O)[C@@]1(OC(=O)CC)[C@H](C)C[C@@H]2[C@@H]3[C@H]([C@@H](O)C[C@@]21C)[C@]1(C)C=CC(=O)C=C1C[C@@H]3Cl", "Potency": "0.00423 µM (active)"}
{"smiles": "CC1(C)[C@@H](OC(=O)CCC(=O)O)CC[C@@]2(C)[C@H]1CC[C@@]1(C)[C@H]2C(=O)C=C2[C@H]3C[C@](C)(C(=O)O)CC[C@]3(C)CC[C@@]21C", "Potency": "> 20.6 µM"}
{"smiles": "C#C[C@@]1(OC(C)=O)CC[C@@H]2[C@@H]3CCC4=C[C@@H](OC(C)=O)CC[C@H]4[C@H]3CC[C@]21C", "Potency": "> 20.6 µM"}
{"smiles": "Cc1ccsc1/C=C\\C1=NCCCN1C", "Potency": "> 20.6 µM"}
{"smiles": "Cc1cccc(CN2CCN([C@@H](c3ccccc3)c3ccc(Cl)cc3)CC2)c1", "Potency": "> 20.6 µM"}
{"smiles": "C[C@@H]1[C@H]2CC[C@@H]3[C@@H]4CC=C5C[C@@H](N(C)C)CC[C@]5(C)[C@@H]4CC[C@@]32CN1C", "Potency": "> 20.6 µM"}
{"smiles": "COc1ccc(CNc2ncncc2-c2ccccc2CN(C)C)c(OC)c1", "Potency": "> 46 µM"}
{"smiles": "C#C[C@]1(O)CC[C@@H]2[C@H]3CCC4=CCCC[C@@H]4[C@@H]3CC[C@@]21C", "Potency": "> 20.6 µM"}
{"smiles": "O=C(O)[C@@H](O)[C@@H](O)[C@@H](O[C@H]1O[C@@H](CO)[C@@H](O)[C@@H](O)[C@@H]1O)[C@@H](O)CO", "Potency": "> 20.6 µM"}
{"smiles": "CC(=O)O[C@H]1C[C@H]2CC[C@@H]3[C@@H](CC[C@]4(C)[C@H](OC(C)=O)[C@H]([N+]5(C)CCCCC5)C[C@@H]34)[C@]2(C)C[C@H]1[N+]1(C)CCCCC1", "Potency": "> 20.6 µM"}
{"smiles": "Clc1ccc([C@H](Cn2ccnc2)OCc2c(Cl)cccc2Cl)c(Cl)c1", "Potency": "> 20.6 µM"}
{"smiles": "C[C@@H](CNC1CCCCC1)OC(=O)c1ccccc1", "Potency": "> 20.6 µM"}
{"smiles": "CC[N+]1(C)[C@@H]2CC[C@H]1CC(OC(=O)[C@H]1CC[C@@](C(=O)OC3C[C@H]4CC[C@@H](C3)[N+]4(C)CC)(c3ccccc3)c3ccccc31)C2", "note": "(some centres not stated)", "Potency": "> 20.6 µM"}
